Assay outcomes (PubChem)
Rows were chosen to be rich in hits. Some 7.3% of all compounds tested hit in one or more screens of this group.
HCMV inh = qHTS Assay for inhibitors of the human cytomegalovirus (HCMV); HFF cells, HCMV-luciferase reporter, 72 h; active compounds read low; activity change, negative = inhibition, % at 57.5 µM; hit rate 4.5% among 410,000; AID 1259415, 2018; in the data active = activity change below about -60%; inconclusive = no clear call, values can overlap the other calls; inactive = above about -39%
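After 16 h attachment at 37C, HFF cells received test compound and HCMV-luciferase (1 PFU/cell); reporter luminescence read 72 h later, data normalized against buffer-only and known inhibitor Salinomycin.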
AmpC inh no detg = qHTS Inhibitors of AmpC Beta-Lactamase (assay without detergent); P00811; AmpC nitrocefin hydrolysis, absorbance 480 nm, 0.0001% Triton; Potency, µM (doses to about 57.1 µM), for inactives: at the top dose activity change, negative = inhibition, most hits filed as inhibitors; hit rate 0.52% among 330,000; AID 485341, 2010;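 also: potency is read from the fitted curve at half-maximal effect; plate controls were no compound for no effect and no enzyme for full effect; nearly all actives have a fitted effect of over 20% in size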
Target sequence (P00811 whole entry, looked up): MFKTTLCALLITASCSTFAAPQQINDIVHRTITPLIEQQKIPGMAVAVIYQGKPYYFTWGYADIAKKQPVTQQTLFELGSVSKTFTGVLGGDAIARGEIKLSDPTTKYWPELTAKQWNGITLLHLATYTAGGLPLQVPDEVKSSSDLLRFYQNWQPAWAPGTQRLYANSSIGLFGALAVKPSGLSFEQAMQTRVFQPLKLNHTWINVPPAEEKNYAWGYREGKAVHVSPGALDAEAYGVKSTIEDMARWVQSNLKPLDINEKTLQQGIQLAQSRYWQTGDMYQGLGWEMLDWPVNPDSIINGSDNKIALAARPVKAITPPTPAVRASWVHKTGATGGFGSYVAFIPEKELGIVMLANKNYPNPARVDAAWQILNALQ
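20 mM phosphate pH 7.0 + 0.01% (detergent screen) or 0.0001% Triton X-100; 5.3 nM AmpC reagent; cpd preinc 15 min RT; nitrocefin (800 uM stock) to start; A480 q20 s × 4 min; Activity was normalised to no-enzyme and no-compound control wells.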
FMDV inh = High Throughput Screening for Foot and Mouth Disease Virus Antivirals. FMDV antiviral cell-based qHTS. Potency, µM (titrated, usually from 57.9 µM), for inactives: at the top dose activity change, negative = inhibition, most hits filed as inhibitors. hit rate 1.2% among 410,000. AID 1159524, 2015; calls by dose curve; tested in HEK293T cells; also: read-out not given here; potency is read from the fitted curve at half-maximal effect; nearly all actives have a fitted effect of over 45% in size
HCV inh = qHTS Assay for Inhibitors of Hepatitis C Virus (HCV). Huh7.5.1 HCVcc-Cre infection, luciferase reporter, 44 h. Potency, µM (top dose mostly 41.8 µM), without a hit: at the top dose activity change, negative = inhibition, actives largely listed as inhibitors. hit rate 3.4% among 340,000; also: potency is read from the fitted curve at half-maximal effect
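Infectious HCV cell culture screen: compound-treated cells (1,000/well, pre-plated 4 h) are infected with HCVcc-Cre at roughly 0.5 moi and grown 44 h. Infection is quantified by luciferase signal after 15 min substrate incubation at room temperature.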
AmpC inh detg = qHTS Inhibitors of AmpC Beta-Lactamase (assay with detergent) | AmpC hydrolysis of nitrocefin, absorbance 480 nm, 0.01% Triton | Potency, µM (top dose mostly 114 µM), for inactives: top-dose activity change, negative = inhibition, most hits filed as inhibitors | hit rate 0.041% among 370,000 | AID 485294, 2010;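 also: potency is read from the fitted curve at half-maximal effect; 0% = no-compound wells and -100% = no-enzyme wells; nearly all actives have a fitted effect of over 25% in size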
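AmpC (5.3 nM in the dispensed reagent) in 20 mM phosphate pH 7.0 with 0.01% (detergent screen) or 0.0001% Triton X-100 was preincubated with compounds for 15 min at room temperature. Nitrocefin was then added from an 800 uM solution, and hydrolysis was followed at 480 nm.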
* = called active by the depositor; ? = inconclusive; . = no result shown; [ ] = remark or other dose. Unless noted, calls follow the shape of the dose curve; as a rule, active = well fitted curve in the direction sought with a large enough effect; inconclusive = small, poorly fitted or top-dose-only effect, or another doubt; inactive = no such curve, though single readings can be large; an effect the other way counts as inactive or inconclusive. Unless noted, % is scaled to controls: 0 for no effect and ±100 for the full control effect.

SMILES | HCMV inh | AmpC inh no detg | FMDV inh | HCV inh | AmpC inh detg
CCc1ccc(C(=O)CCC(=O)Nc2cccc(S(=O)(=O)N3CCCCC3)c2)cc1 | -29 | -11% | -5% | 10µM* | 15%
COc1nnc(-c2ccc(N3CCCCC3)c(NC(=O)c3ccccc3Cl)c2)c2ccccc12 | -99* | . | ? | . | 24%
CC[C@]12c3[nH]c4ccc(Cl)cc4c3CCN1C(=O)[C@@H](CC(=O)NCC13CC4CC(CC(C4)C1)C3)C[C@@H]2C(=O)N1CCN(C(=O)C2CC2)CC1 | -26 | 167% | ? | ? | .
Cc1cccc(CNC(=O)c2cnn(-c3ncc(C)c(-c4cccs4)n3)c2C2CC2)n1 | . | . | 0% | . | .
COc1ccc(CNC(=O)N2CC3ON=C(c4ccccc4C)C3C2)cc1 (stereo unspecified) | -31 | . | . | . | .
Cc1ccc(S(=O)(=O)Nc2cccc3ncccc23)cc1 | 12 | -26% | -12% | -6% | 2%
COc1ccc(O)c(-c2cc(-c3cccc(Br)c3)n[nH]2)c1 | 12 | 2.2µM* | 71% | ? | -9%
CC(C)(C)OC(=O)N(Cc1ccccc1)Cc1ccc(OCc2cccc(NC(=O)C3CC3)c2)cc1 | ? | . | 14µM* | ? | .
CC(=O)c1ccc(S(=O)(=O)N(CC(=O)NC2CC2)Cc2ccc(F)cc2)cc1 | 31 | -12% | 15% | -2% | ?
O=C(Cn1c(=O)c2cccn2c2ccccc21)NCCCN1CCCCC1 | 8 | -5% | -10% | 9% | -1%
CCN(CC(=O)NCc1ccc(F)cc1)C(=O)/C=C/c1cc(OC)ccc1OC | -10 | 34% | -6% | -21% | 4%
CCc1nc(N2CCN(C(=O)c3ccco3)CC2)c2c3c(sc2n1)CCCC3 | -24 | 50% | ? | ? | 0%
Cc1ccc(-c2cc(C(=O)Nc3ccc(S(=O)(=O)Nc4cc(C)on4)cc3)c3ccccc3n2)c(C)c1 | 28 | 10µM* | -30% | 4% | ?
CCCCOc1cccc(C2c3c(oc4ccccc4c3=O)C(=O)N2c2ccccn2)c1 (stereo unspecified) | -14 | . | -18% | . | -2%
Cc1cccc(Nc2nc(N)c([N+](=O)[O-])c(N3CCC(C)CC3)n2)c1 | -38 | -13% | 25µM* | ? | 2%
COC(=O)[C@@H]1C[C@]2(OC(=O)c3ccccc3)C=CC(=O)C[C@@H]2N1C(=O)OCc1ccccc1 | -98* | 153% | 22µM* | ? | -4%
C[C@@H]1CN([C@@H](C)CO)S(=O)(=O)c2ccc(Br)cc2O[C@@H]1CN(C)C(=O)c1ccncc1 | -4 | . | -6% | . | .
COc1ccc(-c2[nH]c(-c3cc(OC)c4c(c3)OCO4)nc2-c2ccccc2)cc1 | -71* | -12% | -3% | ? | 0%
CCOC(=O)[C@]12Cc3c(cc(OC)c(OC)c3OC)[C@H]1N(C(C)C)C(=O)c1ccccc12 | -100* | . | ? | . | .
O=C(Nc1ccc(Cl)cc1)c1ccc2c(=O)n3c(nc2c1)CCCCC3 | -21 | -48% | 0% | ? | 10%
CCC(NC(=S)NCc1ccc(F)cc1)c1ccc(C(C)C)cc1 (stereo unspecified) | -97* | -39% | -21% | ? | -2%
COc1ccc(-c2c([C@H]3[C@@H]4C=CCC[C@@]4(C)C(=O)N3Cc3ccccc3)ccc3ccccc23)cc1OC | -60* | 42% | ? | -13%[8.37 µM] | -3%
Cn1c(=O)c2[nH]c(CCCCCCCc3nc4ccccc4[nH]3)nc2n(C)c1=O | -67* | . | 16µM* | 8.9µM* | .
COc1ccc(S(=O)(=O)N(C)c2ccc(C(=O)Nc3ccccc3C(=O)N3CCOCC3)cc2)cc1OC | ? | 90% | -18% | -16% | -13%
COC(=O)c1ccccc1NC(=O)Nc1cccc(OCc2cc(=O)n3cccc(C)c3n2)c1 | -18 | . | 0% | . | 2%
SMILES | HCMV inh | AmpC inh no detg | FMDV inh | HCV inh | AmpC inh detg
Oc1ccccc1-c1nnc(SCCN2CCOCC2)n1Cc1ccccc1 | -64* | -2% | 60% | ? | -2%
CC(=O)N1CCC(=NNc2ccc(S(=O)(=O)N3CCOCC3)cc2[N+](=O)[O-])CC1 | -27 | -19% | -4% | ? | -14%
CC(=O)NC1CCC(=O)C=C1c1ccccc1 (stereo unspecified) | -33 | . | -12% | 11% | .
CCOC(=O)/C=C/S(=O)(=O)c1ccc(NC(C)=O)cc1 | -99* | -14% | ? | ? | ?
Cc1ccc(-c2nnc(-c3ccc(NC(=O)Cc4cccs4)cc3)o2)cc1 | -85* | -13% | 44% | ? | 1%
COc1cccc2sc(NNC(=O)C3=COCCO3)nc12 | ? | -3% | 56% | ? | 2%
CN(c1ccccc1)S(=O)(=O)c1cccc(NC(=O)CSc2ncn[nH]2)c1 | -68* | -36% | 35µM* | ? | -11%
Cc1ccc(-c2cc(C(=O)Nc3nccs3)c3ccccc3n2)c(C)c1 | -87* | -21% | ? | 10µM* | -13%
C1CCc2nc3c(nc2C1)CCCC3 | 19 | 7% | 6% | 8% | -2%
O=S(=O)(c1ccc(F)c(F)c1F)N1CCN(c2ncnc3sccc23)CC1 | -79* | -15% | ? | ? | .
O=C1CC(=O)N(CCNc2ncc(C(F)(F)F)cc2Cl)C(=O)N1 | 27 | 6% | -15% | 11% | ?
Cc1cccc(CSc2nc(N)c(C#N)c(-c3cccs3)c2C#N)c1 | -35 | -16% | ? | 11µM* | ?
COc1ccc(S(=O)(=O)N2CCC(c3nnnn3-c3ccccc3)CC2)cc1OC | -39 | . | 25µM* | . | 5%
COc1ccc(CNC(=O)C(C)OC(=O)Cn2cnc3c2c(=O)n(C)c(=O)n3C)cc1 (stereo unspecified) | -31 | -9% | -10% | 7% | 5%
CCOc1ccc2[nH]c3c(NCCO)ncnc3c2c1 | 48 | -25% | 13% | 13% | 0%
COc1ccc(N2C(=O)C3C(C2=O)C(C(=O)c2ccc(Cl)cc2)N2CCCC32)cc1 (stereo unspecified) | -60* | -23% | ? | 5% | 6%
O[C@@H]1CN(C2CCN(Cc3ccccc3)CC2)CC[C@H]1N1CCCCCC1 | 5 | . | -1% | ? | .
CSc1nc(N2CCN(c3ccccc3)CC2)cc(N2CCN(c3ccccc3)CC2)n1 | -8 | -22% | -24% | ? | -4%
Cn1cc(C(=O)Nc2ccc(Cl)cc2)c(C(F)(F)F)n1 | ? | -22% | 10% | -8% | 2%
